Among the data in PubChem BioAssay AID588689 (Southern Research Specialized Biocontainment Screening …, 2011) are inhibition values, retold here.

As a reminder, the inhibition is the relative decrease from the control value, in per cent.

The structures appear in SMILES notation. In all, about 340,000 compounds went through this assay and about 1,000 (0.29%) were called active. No stated cut-off is given here; in the data, inconclusive means inhibition above about 29% without an active follow-up result; inactive means below that. The list is a sample of the results. Entries with a potency or affinity are not part of this list.

The target of this test is Genome polyprotein (Dengue virus type 2 (strain 16681-PDK53)) (UniProt P29991). Nature of the test: Dengue-2 NS5 methyltransferase inhibitors, primary screen, biochemical, confirmation dose response (AID 588689). Conditions: Dengue-2 NS5 methyltransferase capping enzyme assay, at 25 µM, stronger effect = higher value.
Chain of Genome polyprotein (Dengue virus type 2 (strain 16681-PDK53)) (P29991 whole entry, looked up): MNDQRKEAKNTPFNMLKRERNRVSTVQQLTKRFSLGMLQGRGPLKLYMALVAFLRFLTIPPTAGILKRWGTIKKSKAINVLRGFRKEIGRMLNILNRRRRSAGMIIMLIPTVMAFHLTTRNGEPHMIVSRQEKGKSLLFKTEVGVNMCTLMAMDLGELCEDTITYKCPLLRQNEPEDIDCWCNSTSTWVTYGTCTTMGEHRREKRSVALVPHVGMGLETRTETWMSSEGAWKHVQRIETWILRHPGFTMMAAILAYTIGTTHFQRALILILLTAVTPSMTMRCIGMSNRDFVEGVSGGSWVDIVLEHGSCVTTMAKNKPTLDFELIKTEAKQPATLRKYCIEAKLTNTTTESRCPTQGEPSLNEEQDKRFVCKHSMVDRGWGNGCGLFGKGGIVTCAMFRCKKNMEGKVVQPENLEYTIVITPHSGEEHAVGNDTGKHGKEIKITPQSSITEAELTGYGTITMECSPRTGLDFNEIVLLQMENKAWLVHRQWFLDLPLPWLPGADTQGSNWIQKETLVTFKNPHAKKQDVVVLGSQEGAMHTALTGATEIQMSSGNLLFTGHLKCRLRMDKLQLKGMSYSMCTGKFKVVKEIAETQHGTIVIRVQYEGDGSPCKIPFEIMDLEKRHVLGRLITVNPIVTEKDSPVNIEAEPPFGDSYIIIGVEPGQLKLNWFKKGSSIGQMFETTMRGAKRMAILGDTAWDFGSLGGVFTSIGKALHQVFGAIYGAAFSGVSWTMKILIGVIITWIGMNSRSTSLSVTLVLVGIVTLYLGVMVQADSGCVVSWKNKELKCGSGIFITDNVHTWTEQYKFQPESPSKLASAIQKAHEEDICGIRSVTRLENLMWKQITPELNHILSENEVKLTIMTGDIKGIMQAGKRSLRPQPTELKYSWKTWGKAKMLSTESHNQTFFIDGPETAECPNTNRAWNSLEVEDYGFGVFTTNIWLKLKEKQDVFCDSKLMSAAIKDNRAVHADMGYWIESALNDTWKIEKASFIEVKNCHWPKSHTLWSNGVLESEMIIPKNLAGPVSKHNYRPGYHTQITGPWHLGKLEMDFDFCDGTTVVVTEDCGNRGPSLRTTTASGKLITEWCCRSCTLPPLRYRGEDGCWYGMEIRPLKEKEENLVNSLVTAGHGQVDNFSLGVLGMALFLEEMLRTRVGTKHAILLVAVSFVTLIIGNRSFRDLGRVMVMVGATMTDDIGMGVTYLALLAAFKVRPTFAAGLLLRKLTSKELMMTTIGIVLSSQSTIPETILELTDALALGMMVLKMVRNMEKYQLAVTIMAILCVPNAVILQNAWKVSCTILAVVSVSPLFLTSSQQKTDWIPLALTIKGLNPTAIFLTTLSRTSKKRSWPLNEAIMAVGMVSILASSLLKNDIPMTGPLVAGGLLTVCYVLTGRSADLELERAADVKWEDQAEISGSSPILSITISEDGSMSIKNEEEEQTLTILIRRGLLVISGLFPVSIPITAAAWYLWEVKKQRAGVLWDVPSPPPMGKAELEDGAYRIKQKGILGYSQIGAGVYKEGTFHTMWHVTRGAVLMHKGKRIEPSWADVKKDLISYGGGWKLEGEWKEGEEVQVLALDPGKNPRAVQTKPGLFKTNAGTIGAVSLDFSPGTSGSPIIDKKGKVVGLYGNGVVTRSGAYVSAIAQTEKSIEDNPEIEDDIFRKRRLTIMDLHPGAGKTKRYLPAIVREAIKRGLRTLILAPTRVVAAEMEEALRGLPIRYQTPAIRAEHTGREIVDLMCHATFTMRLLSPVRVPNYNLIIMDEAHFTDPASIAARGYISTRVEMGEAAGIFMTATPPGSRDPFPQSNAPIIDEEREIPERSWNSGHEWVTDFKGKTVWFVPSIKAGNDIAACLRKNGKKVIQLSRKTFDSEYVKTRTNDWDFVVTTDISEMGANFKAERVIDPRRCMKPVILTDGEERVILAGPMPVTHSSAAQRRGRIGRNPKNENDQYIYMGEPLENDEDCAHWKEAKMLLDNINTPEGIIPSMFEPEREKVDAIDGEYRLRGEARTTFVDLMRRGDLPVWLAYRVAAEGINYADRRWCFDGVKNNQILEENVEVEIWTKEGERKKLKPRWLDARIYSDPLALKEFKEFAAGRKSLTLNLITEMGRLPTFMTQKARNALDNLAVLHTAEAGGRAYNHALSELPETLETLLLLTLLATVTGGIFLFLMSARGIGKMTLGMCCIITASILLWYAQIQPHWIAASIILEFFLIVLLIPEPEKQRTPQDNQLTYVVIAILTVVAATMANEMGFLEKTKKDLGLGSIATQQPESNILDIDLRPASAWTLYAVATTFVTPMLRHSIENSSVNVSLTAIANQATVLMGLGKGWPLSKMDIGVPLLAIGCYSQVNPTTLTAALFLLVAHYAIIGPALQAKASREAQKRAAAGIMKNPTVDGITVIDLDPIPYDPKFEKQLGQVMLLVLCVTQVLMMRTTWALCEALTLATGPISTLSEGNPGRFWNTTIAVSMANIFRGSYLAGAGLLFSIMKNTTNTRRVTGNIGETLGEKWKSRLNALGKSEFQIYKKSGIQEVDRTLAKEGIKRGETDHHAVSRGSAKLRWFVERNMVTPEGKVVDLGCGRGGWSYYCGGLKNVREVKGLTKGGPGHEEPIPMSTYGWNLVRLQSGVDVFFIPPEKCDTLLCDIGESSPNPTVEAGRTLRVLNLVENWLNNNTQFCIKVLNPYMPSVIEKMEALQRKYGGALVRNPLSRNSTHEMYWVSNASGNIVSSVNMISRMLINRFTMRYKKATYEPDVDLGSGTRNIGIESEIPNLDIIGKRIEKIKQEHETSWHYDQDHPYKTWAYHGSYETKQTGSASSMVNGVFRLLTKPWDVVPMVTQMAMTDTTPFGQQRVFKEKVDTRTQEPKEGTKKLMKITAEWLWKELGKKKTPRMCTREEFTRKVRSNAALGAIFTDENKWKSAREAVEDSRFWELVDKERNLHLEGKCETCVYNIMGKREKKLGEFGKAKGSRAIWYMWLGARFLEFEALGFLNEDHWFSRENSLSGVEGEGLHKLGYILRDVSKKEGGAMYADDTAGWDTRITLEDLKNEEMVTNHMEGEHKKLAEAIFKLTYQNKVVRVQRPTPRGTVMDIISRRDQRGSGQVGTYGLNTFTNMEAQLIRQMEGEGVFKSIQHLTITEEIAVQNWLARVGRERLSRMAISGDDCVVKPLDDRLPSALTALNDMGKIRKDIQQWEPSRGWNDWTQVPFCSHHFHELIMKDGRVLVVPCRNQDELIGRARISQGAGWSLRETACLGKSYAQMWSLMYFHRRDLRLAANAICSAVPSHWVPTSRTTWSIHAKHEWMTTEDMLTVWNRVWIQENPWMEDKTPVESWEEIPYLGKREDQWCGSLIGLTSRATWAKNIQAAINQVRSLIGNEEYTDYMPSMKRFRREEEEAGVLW
Where [1] appears, read: measured here: pilot screen replicate inhibition.

With `Cc1nc(NN)nc(NCc2ccccc2)n1`, the inhibition is -1.54% (inactive). Take `CC[C@H]1c2[nH]c3ccccc3c2C[C@@H]2C(=O)N(c3ccc(F)cc3)C(=O)N21`: the inhibition is 0% (inactive). Turning to `Cc1ccc(C(=O)NNC(=O)C2CSC3(C)CCC(=O)N23)cc1` (stereo not given), the inhibition was 5.19% (inactive). For `CC(=O)Nc1c(O)nc(SCC(=O)Nc2nnc(SCc3ccccc3)s2)[nH]c1=O`, the inhibition is 3.91% (inactive). For the molecule `Cc1cc(=O)[nH]c(SCC(=O)Nc2nnc(SCc3ccccc3)s2)n1`, the inhibition was -1.48% (inactive). Regarding `COc1cccc(CN2CCNC(=O)C2CC(=O)NCCc2ccccn2)c1` (stereo not given), the inhibition is -3.12% (inactive). On to `Cc1occc1C(=O)Nc1cnn(CCCC(=O)O)c1`, for which the inhibition is 0.32% (inactive).

As to `O=C(CC(=O)NN=C1CCCCCC1)NCc1cccnc1`, the inhibition was -7.12% (inactive). As for `COc1cc(/C=C2/SC(=S)N(CC(=O)O)C2=O)ccc1OC(=O)c1ccco1`, the inhibition was -8.15% (inactive). For the molecule `CCOc1cc(/C=C2/SC(=S)N(Cc3ccccc3)C2=O)ccc1O`, the inhibition is -16.7% (inactive). As for `COc1cc(/C=C2\SC(=S)N(CC(=O)O)C2=O)ccc1OC(=O)c1ccco1`, the inhibition is -6.52% (inactive).

As for `CCOc1ccc(/C=C2\SC(=S)N(CCC(=O)O)C2=O)cc1`, the inhibition is 10.9% (inactive). In the case of `CCn1c(O)c(/C=C2\C=NN=C2c2ccccc2)sc1=S`, the inhibition is 1.56% (inactive).

On to `Cc1ccc(C2=NN(C(=O)CCC(=O)O)C(c3ccc4c(c3)OCO4)C2)cc1` (stereo not given), for which the inhibition is -1.55% (inactive).

In the case of `COc1ccc(CNC(=O)CN(Cc2ccccc2F)C(=O)c2csnn2)cc1`, the inhibition is -7.27% (inactive). The same measure, in the same setting: to `CCc1cccc2c1NC(=O)C21N2CCCC2C(C(=O)c2ccc3ccccc3c2)C12C(=O)Nc1ccccc12` (stereo not given) belongs -10.4% (inactive); to `Cc1c(Cl)cccc1NC(=O)CC1Sc2ccccc2NC1=O` (stereo not given), -2.59% (inactive).

For `O=C(O)c1ccc(C(=O)C(=O)c2ccccc2)cc1`, the inhibition was -3.83% (inactive).

Regarding `CCN(CC)c1ccc(C(=O)O)cc1`, the inhibition is -2.67% (inactive). As for `O=C(Oc1ccc(/C=N/NC(=O)c2ccccn2)cc1)c1cccc(F)c1`, the inhibition was 0.65% (inactive). Turning to `O=S(=O)(c1ccccc1)c1nc(-c2ccc(F)cc2)oc1NCC1CCCO1` (stereo not given), the inhibition was -1.48% (inactive). As for `CC(C)NC(=O)C(=O)Nc1ccc2c(c1)N(S(=O)(=O)c1cccs1)CCC2`, the inhibition was 2.2% (inactive). Take `CCn1c(-c2ccco2)nc2ccccc21`: the inhibition is -5.14% (inactive). `c1coc(Cn2c(-c3ccco3)nc3ccccc32)c1`: the inhibition is -8.81% (inactive). As to `O=C(CCc1nc(-c2ccc(Cl)cc2)no1)NCc1ccccc1CN1CCOCC1`, the inhibition is 1.12% (inactive). For `CN(C)c1ccc(/C=C(\C#N)C(=O)c2ccccc2)cc1`, the inhibition is -80.6% (inactive).

Turning to `O=C(C=Cc1cccc(Cl)c1)c1ccccc1`, the inhibition is -41.2% (inactive). Same read-out and setting: to `CNC(=S)N(CCN(C)C)Cc1cc2cc3c(cc2[nH]c1=O)OCO3` belongs -3.53% (inactive); to `Cn1c(=O)cc(N)n(-c2ccccc2)c1=O`, 1.3% (inactive); to `O=C1c2ccccc2COc2ccc(O)cc21`, 4% (inactive). For the molecule `Cc1ccnc(N2CCC(C(=O)Nc3ccc4c(c3)CCC4)CC2)n1`, the inhibition was -1.37% (inactive). The inhibition under setting [1] is -2.12%. Regarding `CCc1nnc(NC(=O)CSc2nc(-c3ccc(OC)cc3)ns2)s1`, the inhibition is -9.71% (inactive). As for `CN(C)c1ccc(C(=O)c2ccccc2C(=O)O)c(O)c1`, the inhibition was -0.81% (inactive). With `CCN(CC)c1ccc(C(=O)c2ccccc2C(=O)O)c(O)c1`, the inhibition was 8.17% (inactive). Besides, the inhibition under setting [1] worked out at 6.25%. Turning to `Cc1nc(N)nc(N(C)c2ccccc2)c1Br`, the inhibition was 3.09% (inactive). `O=C(COC(=O)C1CCN(S(=O)(=O)c2cccc3cccnc23)CC1)c1ccc([N+](=O)[O-])cc1`: the inhibition is -7.6% (inactive). On to `O=S(=O)(Cc1ccccc1)N1CCN(Cc2ccc(F)cc2Cl)CC1`, for which the inhibition is -4.55% (inactive). As to `COc1ccc(C(c2c(C)n(C)n(-c3ccccc3)c2=O)c2c(C)n(C)n(-c3ccccc3)c2=O)cc1OC`, the inhibition is -2.72% (inactive).

For the molecule `COc1ccc(C(C[N+](=O)[O-])c2c(C)[nH]n(-c3ccccc3)c2=O)cc1` (stereo not given), the inhibition is -13.7% (inactive). Same read-out and setting: to `COc1cc(C(c2c(C)[nH][nH]c2=O)c2c(C)[nH][nH]c2=O)cc(OC)c1OC` belongs 1.7% (inactive).

For `COc1ccc(N=C(c2ccccc2)c2c(C)[nH]n(-c3ccccc3)c2=O)c(OC)c1`, the inhibition is -10.3% (inactive). For `Nc1nccc(/C=C/c2c(Cl)cccc2Cl)n1`, the inhibition is -5.43% (inactive).

For `Cn1c(=O)c2c(SCc3ccccc3)nc(C3CC3)nc2n(C)c1=O`, the inhibition is -11.1% (inactive). Consider `CC(C)(C)OC(=O)C[C@H]1C/C=C\C[C@@H](CC(=O)N(CCO)Cc2ccccc2)C(=O)N[C@@H](Cc2ccccc2)COC1=O`, for which the inhibition was 1.65% (inactive).

Turning to `CCOC(=O)C1CCN(C(=O)C2CCN(S(=O)(=O)c3ccc4c(c3)CC(C)N4C(C)=O)CC2)CC1` (stereo not given), the inhibition was 2.72% (inactive). Take `O=C(C1CCN(Cc2ccc(Cl)cc2)CC1)N1CCN(C(c2ccccc2)c2ccccc2)CC1`: the inhibition is -2.91% (inactive).

`O=C(O)c1ccc2c(c1)C(=O)N(c1ccc(Nc3ccccc3)cc1)C2=O`: the inhibition is 7.94% (inactive). Take `O=C(O)c1ccc2c(c1)C(=O)N(c1cccc(C(=O)/C=C/c3ccccc3)c1)C2=O`: the inhibition is -7.15% (inactive).

Turning to `O=C(c1ccccc1)c1ccccc1`, the inhibition was -1.45% (inactive).

Regarding `O=C(c1ccccc1)c1ccccc1C(=O)c1ccccc1`, the inhibition was 1.31% (inactive). On to `Cc1ccc(CN2[C@@H]3c4ccccc4C[C@@H]3OCCS2(=O)=O)cc1`, for which the inhibition is -4.81% (inactive). The same measure, in the same setting: to `O=C(NCCc1ccccc1)c1cnc2ccccn2c1=O` belongs 1.36% (inactive); to `COc1cc(CCNC2=CC(=O)c3ncccc3C2=O)ccc1O`, -6.94% (inactive); to `O=C1c2ccccc2-c2cccnc21`, -0.66% (inactive). As to `CCOC(=O)CC1=NN(c2ccccc2)C(=O)/C1=C\c1ccc(N(C)C)cc1`, the inhibition is 13.3% (inactive). Take `COC(=O)CC1=NN(c2ccc(OC)cc2)C(=O)/C1=C\c1ccc(Cl)cc1`: the inhibition is -4.74% (inactive). As to `COc1ccc(C2=NN(c3ccccc3)C(=O)/C2=C\c2ccc(O)c(OC)c2)cc1`, the inhibition was 8.85% (inactive). Turning to `COc1ccc(/C=C2/C(=O)N(c3cccc(F)c3)N=C2C)c(OC)c1`, the inhibition is 16.7% (inactive).
